The source made the active and inactive calls. Rule for the calls: active = hit-call score of the fitted dose curve at least 0.9, where 1 is the maximum; inactive = score below 0.9.

The test in a line: APR_HepG2_NuclearSize_1hr: Apredica 1-hour HepG2 Assay for Nuclear Size (AID 2282670). The following applies: high-content imaging, actives raise or lower the signal. The method, then:
APR_HepG2_1hr is a cell-based, multiplexed-readout assay that uses HepG2, a human liver cell line, with measurements taken at 1 hour after chemical dosing in a 384-well plate.APR_HepG2_NuclearSize_1hr is one of 10 assay component(s) measured or calculated from the APR_HepG2_1hr assay. It is designed to make measurements of cell phenotype, a form of morphology reporter, as detected with fluorescence intensity signals by HCS Fluorescent Imaging technology.Data from the assay component APR_HepG2_NuclearSize_1hr was analyzed into 1 assay endpoint. This assay endpoint, APR_HepG2_NuclearSize_1hr, was analyzed with bidirectional fitting relative to DMSO as the negative control and baseline of activity. Using a type of morphology reporter, measures of all nuclear dna for gain or loss-of-signal activity can be used to understand the signaling at the nuclear-level. Furthermore, this assay endpoint can be referred to as a primary readout, because this assay has produced multiple assay endpoints where this one serves a signaling function. To generalize the intended target to other relatable targets, this assay endpoint is annotated to the cell morphology intended target family, where the subfamily is organelle conformation.
Cells were treated with dimethyl sulfoxide (DMSO) as a solvent control at a final concentration of 0.5% v/v or with compounds in DMSO with a resulting final DMSO concentration of 0.5% v/v. Compound treatment was done at concentrations of 0.39, 0.78, 1.56, 3.12, 6.24, 12.5, 25, 50, 100, and 200 uM in duplicate on each plate. Cells were treated with compounds for 1, 24, or 72 hr. Carbonyl […] m-chloro-phenylhydrazone (CCCP) and taxol were used as positive controls for mitochondrial function and cytoskeletal stability, respectively; DMSO served as the negative control for this experiment. Cells were fixed by the direct addition of 50 uL formaldehyde in Hank's Balanced Salt Solution (HBSS) to a final concentration of 3.7%. After incubation in the fixation medium for 30 min at room temperature (293-298 K), cells were rinsed twice with HBSS and treated with cell permeabilization buffer (16 uL of 0.5% Triton X-100) for 10 min at room temperature (293-298 K) before labeling. For mitochondrial membrane potential and mitochondrial measurements, pre-fixed cells were incubated with 50 uL of MitoTracker Red CMXRos (Invitrogen) at a concentration of 250 nM for 30 min before fixation. In the remaining cases, post-fixed cells were labeled by incubation with a multiplexed mixture of primary antibodies in HBSS for 60 min at room temperature (293-298 K) to detect immunoreactivity of c-Jun (1:500), phospho-histone H3 (1:100), phospho-histone H2A.x (1:200), p53 (1:400), alpha-tubulin (1:200) and Hoechst 33342 (2 ug/mL). Cells were labeled for multiplexed imaging on two separate plates: a) Hoechst 33342, MitoTracker Red, phospho-histone H3, and alpha-tubulin, and b) Hoechst 33342, phospho-histone H2A.x, and c-Jun. A final rinse with HBSS (50 uL) was performed before analysis. The primary and secondary antibodies for the proteins were phospho-histone H3 (rabbit anti-phospho-histone H3 and FITC-donkey anti-rabbit IgG), phospho-histone H2A.x (mouse anti-phospho-histone H2A.x and FITC-donkey anti-mouse IgG), c-Jun (rabbit anti-phospho-c-Jun and Cy3-donkey anti-rabbit IgG), p53 (sheep anti-p53 and Cy5-donkey anti-sheep IgG), alpha-tubulin (mouse anti-alpha-tubulin and Cy5-donkey anti-mouse IgG). These antibodies are available as the CellCiphr HepG2 assay kit (Millipore).Digital images of each well were captured using a Cellomics ArrayScan VTI (Thermo Scientific Cellomics) (0.8 NA objective, 0.63x optical coupler, and XF-93 filter set) at 20x magnification. The images were acquired using the autofocus feature of the ArrayScan instrument, which entails the following steps. First, the camera focuses on channel 1 (Hoechst 33342), where nuclei are identified. Second, a Z offset of 1 um is used for capturing mitochondria (MitoTracker Red). […]
Take `CCSC(=O)N(CC(C)C)CC(C)C`: the molecule was classed as inactive.
For the molecule `O=C(O)C1(C(=O)Nc2ccc(Cl)cc2Cl)CC1`, the call was inactive.
Turning to `CCNc1nc(N)nc(Cl)n1`, the molecule was called inactive.
`COC(=O)c1ccccc1S(=O)(=O)NC(=O)Nc1nc(OC(F)F)cc(OC(F)F)n1`: the molecule was called inactive.
As for `COCCO`, the entry is “inactive”; as for `CCCCOCCOCCOCc1cc2c(cc1CCC)OCO2`, “inactive”; as for `c1ccc(Nc2ccccc2)cc1`, “inactive”.
As to `OB(O)O`, the molecule was classed as inactive.
As for `CCC(O)=C1C(=O)CC(C(=O)O)CC1=O` (stereo not given), the molecule was called inactive.
The same measure for `CCN(CC)C(=O)c1cccc(C)c1`: “inactive”; for `COC(=O)c1ccccc1C(=O)O`: “inactive”; for `C#CCOC(=O)[C@@H](C)Oc1ccc(Oc2ncc(Cl)cc2F)cc1`: “inactive”.
The same measure for `Cc1nn(C)c(Oc2ccccc2)c1C=NOCc1ccc(C(=O)OC(C)(C)C)cc1`: “inactive”.
The same measure for `CCOC(=O)NCCOc1ccc(Oc2ccccc2)cc1`: “inactive”; for `C=CCOC(Cn1ccnc1)c1ccc(Cl)cc1Cl` (stereo not given): “inactive”; for `CCCN(CCC)C(=O)SCC`: “inactive”.
With `CCCOC(=O)NCCCN(C)C`, the outcome was inactive.
`CC(C)(c1ccc(O)cc1)c1ccc(O)cc1`: the result was inactive.
For the molecule `COC(=O)c1ccc(CNS(C)(=O)=O)cc1S(=O)(=O)NC(=O)Nc1nc(OC)cc(OC)n1`, the molecule was called inactive.
On to `CCCCCCC(C)OC(=O)COc1nc(F)c(Cl)c(N)c1Cl` (stereo not given), for which the outcome was inactive.
As for `CC1(C)C(C=C(Cl)Cl)C1C(=O)OCc1cccc(Oc2ccccc2)c1` (stereo not given), the entry is “inactive”; as for `COC(=O)c1cccc(C)c1S(=O)(=O)NC(=O)Nc1nc(OCC(F)(F)F)nc(N(C)C)n1`, “inactive”; as for `CCOC(=O)COc1cc(-n2ncc(C(F)(F)F)c(C)c2=O)c(F)cc1Cl`, “inactive”.
In the case of `O=C(Nc1ccc([N+](=O)[O-])cc1Cl)c1cc(Cl)ccc1O`, the molecule was called inactive.
As for `CCCN(CCC)c1c([N+](=O)[O-])cc(C(F)(F)F)c(N)c1[N+](=O)[O-]`, the entry is “inactive”; as for `Oc1ccc(C(c2ccc(O)cc2)C(Cl)(Cl)Cl)cc1`, “inactive”; as for `COc1nc(C)nc(NC(=O)NS(=O)(=O)c2ccccc2OCCCl)n1`, “inactive”.
Regarding `CCCCC(CC)CN1C(=O)C2C3C=CC(C3)C2C1=O` (stereo not given), the molecule was classed as inactive.
The same measure for `CSC(=O)c1cccc2nnsc12`: “inactive”; for `CCOC(=O)C(C)Oc1ccc(Oc2nc3ccc(Cl)cc3o2)cc1` (stereo not given): “inactive”; for `c1ccc2[nH]c(-c3cscn3)nc2c1`: “inactive”.
As for `CCOC(=O)C(C)Oc1ccc(Oc2cnc3cc(Cl)ccc3n2)cc1` (stereo not given), the entry is “inactive”; as for `COC(=O)CSc1cc(N=c2sc(=O)n3n2CCCC3)c(F)cc1Cl`, “inactive”; as for `CCOC(=O)[C@H](C)Oc1ccc(Oc2nc3ccc(Cl)cc3o2)cc1`, “inactive”.
On to `CCCOC(=O)c1ccc(C(=O)OCCC)nc1`, for which the result was inactive.
Consider `CCCCC(CC)COC(=O)c1ccccc1C(=O)O` (stereo not given), for which the call was inactive.
Consider `CN(C)C(=O)Nc1ccc(Cl)c(Cl)c1`, for which the outcome was inactive.
The same measure for `CCCCCOC(=O)COc1cc(N2C(=O)C3=C(CCCC3)C2=O)c(F)cc1Cl`: “inactive”; for `CCN(Cc1c(F)cccc1Cl)c1c([N+](=O)[O-])cc(C(F)(F)F)cc1[N+](=O)[O-]`: “inactive”.
`CC(C)(C)[C@@H](O)[C@@H](Cc1ccc(Cl)cc1)n1cncn1`: the molecule was called inactive.

The values above are taken from PubChem BioAssay (EPA / NIEHS).
